Drawing on PubChem BioAssay (NCI), this text covers growth for eight compounds.

The structures appear in SMILES notation. About 83,000 compounds went through this panel and 20% of them were active in at least one assay; those are over-represented in the sample as a whole.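 Method: cells in 96-well plates; compound added at one concentration; 48 h incubation; percent growth measured; values under 10 scored active.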 Values without a mark were called inactive. Activity calls are given as the source filed them.

Some test systems named below: SR leukemia; RPMI-8226 leukemia; OVCAR-8 ovarian; OVCAR-5 ovarian; OVCAR-4 ovarian; SK-OV-3 ovarian; IGROV1 ovarian; OVCAR-3 ovarian; HS 578T breast; NCI/ADR-RES ovarian; T-47D breast; BT-549 breast; MDA-MB-435 melanoma; SW-620 colon; MCF7 breast; HCT-116 colon; KM12 colon; MDA-MB-468 breast; HCC-2998 colon.
Holding throughout (assay): NCI-60 one-dose screen, 48 h (100 = growth as untreated, 0 = no growth, -100 = all killed)
Common to all, as to settings: 10 µM

On to `O=S(=O)(Nc1ncccn1)c1ccc(-n2c(-c3ccccc3)nc(-c3ccccc3)c2-c2ccccc2)cc1`, for which the growth was 81.8% with SR leukemia; 71.1% in the test on RPMI-8226 leukemia; 97.4% with OVCAR-8 ovarian; 104% with OVCAR-5 ovarian; 94.1% with OVCAR-4 ovarian; 101% in the test on SK-OV-3 ovarian. Moreover, the growth in the test with IGROV1 ovarian was 103%; in the test with OVCAR-3 ovarian it was 113%; in the test with HS 578T breast it was 81%; with NCI/ADR-RES ovarian it was 95.3%; with T-47D breast, 52.2%; with BT-549 breast, 69%. Besides, the growth in the test on MDA-MB-435 melanoma was 101%; in the test on SW-620 colon, 91.9%; in the test on MCF7 breast, 71.1%; with HCT-116 colon, 86.4%; in the test with KM12 colon, 88.4%; in the test on MDA-MB-468 breast, 85.7%.
In the case of `Cn1c(O)c(N=Nc2nc(-c3cc4ccccc4oc3=O)cs2)c2cc(Br)ccc21`, the growth in the test with SR leukemia was 71.7%; in the test with RPMI-8226 leukemia, 96.6%; in the test with OVCAR-8 ovarian, 79.2%; in the test on OVCAR-5 ovarian, 86.5%; in the test with OVCAR-4 ovarian it was 80.9%; in the test on SK-OV-3 ovarian, 57.7%. Also, the growth is 64.2% in the test on IGROV1 ovarian; 96.4% with OVCAR-3 ovarian; 17.5% with HS 578T breast; 68.4% in the test with NCI/ADR-RES ovarian; 82.8% in the test with T-47D breast; 59.6% in the test on BT-549 breast. The growth in the test on MDA-MB-435 melanoma was 106%; with SW-620 colon, 99.8%; in the test on MCF7 breast, 77.4%; in the test with HCT-116 colon it was 48.9%; in the test with HCC-2998 colon it was 97.7%; in the test with KM12 colon it was 95.5%. Besides, the growth in the test on MDA-MB-468 breast is 41.8%.
Turning to `N#C/C(=C\c1ccc(N(c2ccccc2)c2ccccc2)cc1)C(N)=O`, the growth in the test on SR leukemia is 69.1%; in the test with RPMI-8226 leukemia it was 19.8%; with OVCAR-8 ovarian, 75.1%; in the test with OVCAR-5 ovarian, -60.6% (active); in the test with OVCAR-4 ovarian, 4.67% (active); in the test on SK-OV-3 ovarian, 56%. Besides, the growth was -21.2% (active) in the test on IGROV1 ovarian; 3.69% (active) with OVCAR-3 ovarian; 99.2% with HS 578T breast; 57.4% in the test on NCI/ADR-RES ovarian; -26.7% (active) in the test with T-47D breast; 69.6% in the test with BT-549 breast. The growth is 92.7% in the test on MDA-MB-435 melanoma; 45.6% in the test on SW-620 colon; 6.51% (active) in the test on MCF7 breast; 14.9% in the test on HCT-116 colon; 78.6% in the test with KM12 colon; -91.2% (active) with MDA-MB-468 breast.
For `CCOc1ccc2ncc(C#Cc3cncc(C(=O)Nc4ccc(CN5CCN(C)CC5)c(C(F)(F)F)c4)c3)n2n1`, the growth was 1.01% (active) in the test on SR leukemia; -13.3% (active) in the test on RPMI-8226 leukemia; -60.9% (active) in the test with OVCAR-8 ovarian; -87% (active) in the test with OVCAR-5 ovarian; -60.6% (active) in the test with OVCAR-4 ovarian; 45.7% with SK-OV-3 ovarian. Further, the growth in the test with IGROV1 ovarian is -58.2% (active); in the test with OVCAR-3 ovarian it was -79.1% (active); with HS 578T breast, -28.2% (active); in the test on NCI/ADR-RES ovarian, -70.1% (active); with T-47D breast, 71.9%; in the test on BT-549 breast, -60.9% (active). The growth in the test on MDA-MB-435 melanoma is -74.2% (active); in the test on SW-620 colon, -62.1% (active); in the test with MCF7 breast, -63.7% (active); in the test on HCT-116 colon, -48% (active); in the test on HCC-2998 colon, -89.3% (active); with MDA-MB-468 breast it was -76.1% (active).
`Cc1noc2c(Cc3ccccc3)nn(CC(=O)N/N=C/c3ccc(Cl)cc3)c(=O)c12`: the growth in the test with SR leukemia is 104%; with RPMI-8226 leukemia, 75.5%; in the test with OVCAR-8 ovarian, 8% (active); with OVCAR-5 ovarian, 66%; in the test with OVCAR-4 ovarian, -59.5% (active); in the test on SK-OV-3 ovarian, 33.9%. In addition, the growth in the test on IGROV1 ovarian was 41%; with OVCAR-3 ovarian, -31.8% (active); in the test with HS 578T breast, 4.07% (active); in the test with NCI/ADR-RES ovarian it was 53.2%; in the test with T-47D breast it was 9.05% (active); in the test with BT-549 breast, 89.4%. Besides, the growth in the test on MDA-MB-435 melanoma is 75.8%; with SW-620 colon it was 51.7%; with MCF7 breast it was 51.9%; in the test with HCT-116 colon it was 26.4%; in the test on HCC-2998 colon, 79.7%; with MDA-MB-468 breast it was 81%.
For `O=C(NCCCCCCCCCC[P+](c1ccccc1)(c1ccccc1)c1ccccc1)c1ccc(-n2nc(-c3ccccc3O)nc2-c2ccccc2O)cc1`, the growth in the test on SR leukemia was 1.87% (active); with RPMI-8226 leukemia, 1.07% (active); in the test on OVCAR-8 ovarian, -22.2% (active); in the test on OVCAR-5 ovarian, -94% (active); in the test on OVCAR-4 ovarian, -51.8% (active); in the test on SK-OV-3 ovarian, -71.5% (active). Further, the growth was -75.7% (active) with IGROV1 ovarian; -14.1% (active) in the test with OVCAR-3 ovarian; -22.1% (active) in the test on HS 578T breast; 37.4% in the test on NCI/ADR-RES ovarian; -51.9% (active) with T-47D breast; -87.4% (active) in the test on BT-549 breast. Also, the growth with MDA-MB-435 melanoma is -81.3% (active); in the test with SW-620 colon, -60.9% (active); with MCF7 breast, -87% (active); with HCT-116 colon it was -79.4% (active); with KM12 colon, -27.1% (active); with MDA-MB-468 breast, -87.7% (active).
Turning to `Cc1ccn2c(C(=O)c3ccccc3)cc(-c3cc(-c4ccc(N(C)C)cc4)c(C#N)c(N)n3)c2c1`, the growth is 75.9% in the test on SR leukemia; 82.5% in the test with RPMI-8226 leukemia; 15.1% in the test with OVCAR-8 ovarian; 83.4% with OVCAR-5 ovarian; 45.5% with OVCAR-4 ovarian; 65.2% in the test on SK-OV-3 ovarian. The growth in the test with IGROV1 ovarian was 86.3%; with OVCAR-3 ovarian, 58.2%; with HS 578T breast, 33.2%; in the test with NCI/ADR-RES ovarian it was 50.8%; with T-47D breast, 63.6%; in the test with BT-549 breast, 58.1%. For the same compound, the growth with MDA-MB-435 melanoma was 78.8%; in the test on SW-620 colon, 69.7%; with MCF7 breast, 54.3%; in the test on HCT-116 colon, 63.4%; in the test on HCC-2998 colon, 92%; in the test on KM12 colon, 74%. Besides, the growth with MDA-MB-468 breast was 50.7%.
Take `O=c1[nH]c2ccccc2cc1CSc1ccc(Nc2nccc(-c3ccc4ccccc4c3)n2)cc1`: the growth was 80.7% with SR leukemia; 67.5% in the test on RPMI-8226 leukemia; -28% (active) in the test with OVCAR-8 ovarian; 62.9% in the test on OVCAR-5 ovarian; -13.6% (active) with OVCAR-4 ovarian; 116% in the test on SK-OV-3 ovarian. Further, the growth is 73.9% in the test on IGROV1 ovarian; 13.1% in the test on OVCAR-3 ovarian; 60.6% with HS 578T breast; 24.4% in the test with NCI/ADR-RES ovarian; 86.8% in the test on T-47D breast; 48.6% in the test on BT-549 breast. For the same compound, the growth is 69.8% in the test on MDA-MB-435 melanoma; 32.9% in the test with SW-620 colon; 19% with MCF7 breast; 26.2% in the test on HCT-116 colon; 63.5% with HCC-2998 colon; 50.2% in the test on KM12 colon. Besides, the growth in the test with MDA-MB-468 breast was -3.76% (active).
